# Measured values as given in PubChem BioAssay (Tox21).
# Unmarked numbers belong to inactive results. Inconclusive results are not listed. Entries that show only a call come without a potency. The source made the active and inactive calls. The call rests on the fitted dose curve; in most records, active means well fitted curve in the direction sought with a large enough effect in the repeat runs; inconclusive means weak or mixed curves; inactive means no such curve, though single readings can be large; an effect the other way counts as inactive or inconclusive.
# Columns and labels:
# [1] = A CellTox Green Cytotoxicity Assay to monitor cytotoxicity in HEK293 cells - 40 hour (AID 1224871); further: nearly all actives have a fitted effect of over 45% in size; further: potency means the concentration at half of the fitted maximal effect
# Summary of the method: (§1)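 Cytotoxicity was tracked continuously in HEK293 cells by a DNA-binding dye excluded from viable cells. Compounds were transferred in DMSO 5 h after seeding; fluorescence was recorded at intervals up to 40 h.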
# [2] = qHTS RealTime-Glo MT Cell Viability Assay in HEK293 cells - 16 hour (AID 1224872); further: top concentration of the series differs between compounds; nearly all actives have a fitted effect of over 50% in size
# Summary of the method: (§2)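 Assay medium contained NanoLuc luciferase plus cell-permeant prosubstrate, added with HEK293 cells at 600 cells/well. After 5 h at 37 C/5% CO2 compounds were added; plates stayed at 37 C for 40 h with serial luminescence reads.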
# [3] = qHTS RealTime-Glo MT Cell Viability Assay in HepG2 cells - 8 hour (AID 1224873); further: nearly all actives have a fitted effect of over 55% in size
# Summary of the method: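 HepG2 cells mixed with RealTime-Glo MT reagents (NanoLuc plus cell-permeant prosubstrate) were seeded at 600 cells/well, incubated 5 h at 37 C/5% CO2, then pinned with compounds in DMSO; nonlytic luminescence tracked viability during 40 h treatment.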
# [4] = qHTS RealTime-Glo MT Cell Viability Assay in HEK293 cells - 40 hour (AID 1224874); details: RealTime-Glo luminescence; max response: hits give low values; further: nearly all actives have a fitted effect of over 50% in size
# Summary of the method: (§3)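 Nonlytic bioluminescent viability monitoring. HEK293 at 600 cells/well with reagent; 5 h settle; compound transfer by pintool; plates held at 37 C and read at set time points.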
# [5] = A CellTox Green Cytotoxicity Assay to monitor cytotoxicity in HEK293 cells - 24 hour (AID 1224875); further: nearly all actives have a fitted effect of over 45% in size; further: potency means the concentration at half of the fitted maximal effect
# Summary of the method: as §1
# [6] = A CellTox Green Cytotoxicity Assay to monitor cytotoxicity in HepG2 cells - 16 hour (AID 1224876); further: nearly all actives have a fitted effect of over 45% in size
# Summary of the method: (§4)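 Real-time, homogeneous cytotoxicity readout: dead-cell DNA staining by CellTox Green in HepG2 monolayers, fluorescence measured at timed intervals up to 40 h of continuous compound exposure.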
# [7] = qHTS RealTime-Glo MT Cell Viability Assay in HepG2 cells - 32 hour (AID 1224877); further: nearly all actives have a fitted effect of over 55% in size
# Summary of the method: (§5)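 qHTS, HepG2, 600 cells/well, RealTime-Glo (NanoLuc + prosubstrate) added with cells; 5 h preincubation; DMSO compound addition; 37 C; luminescence at 0/8/16/24/32/40 h.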
# [8] = A CellTox Green Cytotoxicity Assay to monitor cytotoxicity in HepG2 cells - 24 hour (AID 1224878); further: nearly all actives have a fitted effect of over 45% in size
# Summary of the method: as §4
# [9] = A CellTox Green Cytotoxicity Assay to monitor cytotoxicity in HepG2 cells - 40 hour (AID 1224879); further: nearly all actives have a fitted effect of over 40% in size
# Summary of the method: as §4
# [10] = qHTS RealTime-Glo MT Cell Viability Assay in HEK293 cells - 0 hour (AID 1224880)
# Summary of the method: as §3
# [11] = A CellTox Green Cytotoxicity Assay to monitor cytotoxicity in HepG2 cells - 0 hour (AID 1224882); further: nearly all actives have a fitted effect of over 35% in size
# Summary of the method: as §4
# [12] = A CellTox Green Cytotoxicity Assay to monitor cytotoxicity in HepG2 cells - 32 hour (AID 1224883); further: nearly all actives have a fitted effect of over 50% in size
# Summary of the method: as §4
# [13] = A CellTox Green Cytotoxicity Assay to monitor cytotoxicity in HEK293 cells - 8 hour (AID 1224884); further: nearly all actives have a fitted effect of over 35% in size
# Summary of the method: as §1
# [14] = qHTS RealTime-Glo MT Cell Viability Assay in HepG2 cells - 16 hour (AID 1224885); further: nearly all actives have a fitted effect of over 50% in size
# Summary of the method: as §5
# [15] = qHTS RealTime-Glo MT Cell Viability Assay in HEK293 cells - 24 hour (AID 1224886)
# Summary of the method: as §2
# [16] = qHTS RealTime-Glo MT Cell Viability Assay in HEK293 cells - 8 hour (AID 1224887)
# Summary of the method: as §3
# [17] = qHTS RealTime-Glo MT Cell Viability Assay in HepG2 cells - 0 hour (AID 1224889); further: nearly all actives have a fitted effect of over 50% in size
# Summary of the method: as §5
# [18] = A CellTox Green Cytotoxicity Assay to monitor cytotoxicity in HepG2 cells - 8 hour (AID 1224890); further: nearly all actives have a fitted effect of over 45% in size
# Summary of the method: as §4
# [19] = A CellTox Green Cytotoxicity Assay to monitor cytotoxicity in HEK293 cells - 16 hour (AID 1224888); further: nearly all actives have a fitted effect of over 35% in size
# Summary of the method: as §1
# [20] = A CellTox Green Cytotoxicity Assay to monitor cytotoxicity in HEK293 cells - 32 hour (AID 1224881); further: nearly all actives have a fitted effect of over 40% in size; further: potency means the concentration at half of the fitted maximal effect
# Summary of the method: as §1
Structure (SMILES),Potency [1],Potency [2],outcome [3],max response [4] [%],Potency [5],Potency [6],Potency [7],Potency [8],Potency [9],outcome [10],outcome [11],Potency [12],Potency [13],Potency [14],Potency [15],Potency [16],outcome [17],Potency [18],Potency [19],Potency [20]
CC(Cl)(Cl)Cl,inactive,inactive,inactive,-1.28,inactive,inactive,inactive,inactive,inactive,inactive,inactive,inactive,inactive,inactive,inactive,inactive,inactive,inactive,–,–
CN1C(=O)COc2c(C(=O)NC3CN4CCC3CC4)cc(Cl)cc21 (centres undefined),inactive,inactive,inactive,3.5,inactive,inactive,inactive,inactive,inactive,inactive,inactive,inactive,–,inactive,inactive,inactive,inactive,inactive,inactive,–
CCCN1CCC[C@@H]2Cc3[nH]ncc3C[C@H]21,inactive,inactive,inactive,2.6,inactive,inactive,inactive,inactive,inactive,inactive,inactive,inactive,inactive,inactive,inactive,inactive,inactive,inactive,inactive,–
CCOC(=O)CCl,inactive,inactive,inactive,14.4,inactive,inactive,inactive,inactive,inactive,inactive,inactive,inactive,–,inactive,inactive,inactive,inactive,inactive,inactive,inactive
CS(=O)(=O)Cl,inactive,inactive,inactive,-0.619,inactive,inactive,inactive,inactive,inactive,inactive,inactive,inactive,–,inactive,inactive,inactive,inactive,inactive,–,inactive
CCOC(=O)N(C)N=O,inactive,inactive,inactive,1.11,inactive,inactive,inactive,inactive,inactive,inactive,inactive,inactive,–,inactive,inactive,inactive,inactive,inactive,inactive,inactive
ClCCCCCCCl,inactive,inactive,inactive,5.82,inactive,inactive,inactive,inactive,inactive,inactive,inactive,inactive,–,inactive,inactive,inactive,inactive,inactive,inactive,inactive
O=C(Cl)c1ccccc1,inactive,inactive,inactive,-3.78,inactive,inactive,inactive,inactive,inactive,inactive,inactive,inactive,inactive,inactive,inactive,inactive,inactive,inactive,inactive,–
ClC(Cl)(Cl)Cl,inactive,inactive,inactive,2.56,inactive,inactive,inactive,inactive,inactive,inactive,inactive,inactive,inactive,inactive,inactive,inactive,inactive,inactive,inactive,–
CN(C)CCN(C)C,inactive,inactive,inactive,7.83,inactive,inactive,inactive,inactive,inactive,inactive,inactive,–,inactive,inactive,inactive,inactive,inactive,inactive,inactive,inactive
O=C(Cl)CCl,inactive,inactive,inactive,0.179,inactive,inactive,inactive,inactive,inactive,inactive,inactive,inactive,–,inactive,inactive,inactive,inactive,inactive,inactive,–
COC(=O)c1ccc(CBr)cc1,inactive,inactive,inactive,3.15,inactive,inactive,inactive,inactive,inactive,inactive,inactive,inactive,inactive,–,inactive,inactive,inactive,inactive,–,–
Clc1ccc(C(Cl)(Cl)Cl)cn1,34.7 µM (active),inactive,inactive,1.5,34.7 µM (active),inactive,inactive,inactive,inactive,inactive,inactive,inactive,–,inactive,inactive,inactive,inactive,inactive,–,34.7 µM (active)
CCC(C(N)=O)N1CCCC1=O (centres undefined),inactive,inactive,inactive,6.54,inactive,inactive,inactive,inactive,inactive,inactive,–,inactive,inactive,inactive,inactive,inactive,inactive,inactive,–,inactive
COc1ccc(C=O)cc1O,inactive,inactive,inactive,0.952,inactive,inactive,inactive,inactive,inactive,inactive,inactive,inactive,–,inactive,inactive,inactive,inactive,inactive,inactive,–
CCN1CCCC1CNC(=O)C(O)(c1ccccc1)c1ccccc1 (centres undefined),inactive,inactive,inactive,-2.61,inactive,inactive,inactive,inactive,inactive,inactive,inactive,inactive,–,inactive,inactive,inactive,inactive,inactive,inactive,inactive

Structure (SMILES),Potency [1],Potency [2],outcome [3],max response [4] [%],Potency [5],Potency [6],Potency [7],Potency [8],Potency [9],outcome [10],outcome [11],Potency [12],Potency [13],Potency [14],Potency [15],Potency [16],outcome [17],Potency [18],Potency [19],Potency [20]
C=CC(=O)OCCN(C)C,inactive,inactive,inactive,14.5,inactive,inactive,inactive,inactive,–,inactive,inactive,inactive,–,inactive,inactive,inactive,inactive,–,–,inactive
CC1NCCOC1c1ccccc1 (centres undefined),inactive,inactive,inactive,4.25,inactive,inactive,inactive,inactive,–,inactive,inactive,inactive,inactive,inactive,inactive,inactive,inactive,inactive,inactive,inactive
COc1cccc([C@@]2(O)CCCC[C@@H]2CN(C)C)c1,inactive,inactive,inactive,0.459,inactive,inactive,inactive,inactive,–,inactive,inactive,inactive,–,inactive,inactive,inactive,inactive,inactive,inactive,–
C=CCN1CC[C@]23CCCC[C@H]2[C@H]1Cc1ccc(O)cc13,inactive,inactive,inactive,1.5,inactive,inactive,inactive,inactive,–,inactive,inactive,inactive,–,–,inactive,inactive,inactive,inactive,inactive,inactive
ClCCCCl,inactive,inactive,inactive,9.81,inactive,inactive,inactive,inactive,–,inactive,inactive,inactive,–,–,inactive,inactive,inactive,inactive,inactive,inactive
O=P(O)(O)c1ccccc1,inactive,inactive,inactive,9.41,inactive,inactive,inactive,inactive,–,inactive,inactive,inactive,inactive,inactive,inactive,inactive,inactive,inactive,inactive,inactive
CCc1ccc(C2CCNCC2)cc1,inactive,inactive,inactive,7.03,inactive,inactive,inactive,inactive,inactive,–,inactive,inactive,inactive,inactive,inactive,inactive,inactive,inactive,inactive,inactive
Cn1c(N)nc2c3cccnc3ccc21,inactive,inactive,inactive,-11,inactive,inactive,inactive,inactive,inactive,inactive,inactive,inactive,–,inactive,inactive,inactive,inactive,inactive,–,–
CCCOC(=O)Cc1ccc(OCC(=O)N(CC)CC)c(OC)c1,inactive,inactive,inactive,-5.19,inactive,inactive,inactive,inactive,–,inactive,inactive,inactive,inactive,inactive,inactive,inactive,inactive,inactive,inactive,–
C=CCC1(C(C)CC)C(=O)NC(=O)NC1=O (centres undefined),inactive,inactive,inactive,5.74,inactive,inactive,inactive,inactive,–,inactive,inactive,inactive,inactive,inactive,inactive,inactive,inactive,inactive,–,inactive
CCCOC(=O)c1cncn1C(C)c1ccccc1 (centres undefined),inactive,inactive,inactive,-0.62,inactive,inactive,inactive,inactive,–,inactive,inactive,inactive,inactive,inactive,inactive,inactive,inactive,inactive,inactive,inactive
CC(C)C(C)(N)C#N (centres undefined),inactive,inactive,inactive,-5.83,inactive,inactive,inactive,inactive,–,inactive,inactive,inactive,inactive,inactive,inactive,inactive,inactive,inactive,inactive,inactive
Oc1ccc2c3c1O[C@H]1[C@@H](O)C=C[C@H]4[C@@H](C2)NCC[C@@]341,inactive,inactive,inactive,-1.32,inactive,inactive,inactive,inactive,inactive,–,inactive,inactive,inactive,inactive,inactive,inactive,inactive,inactive,inactive,–
CCN(CCO)CCn1c(Cc2ccccc2)nc2c1c(=O)n(C)c(=O)n2C,inactive,inactive,inactive,-42.2,inactive,inactive,inactive,inactive,–,inactive,inactive,inactive,inactive,–,inactive,inactive,inactive,inactive,inactive,inactive
N#CN,inactive,inactive,inactive,4.8,inactive,inactive,inactive,inactive,–,inactive,inactive,inactive,–,inactive,inactive,inactive,inactive,inactive,inactive,inactive
